Experimental data published in PubChem BioAssay.
Activity calls are given as the source filed them.

What was measured:
[1] = tested on: Plasmodium falciparum Sir2 (PF13_0152, Sir2A); test: Plasmodium falciparum Sir2A binding compounds – biochemical, small-molecule microarray, 635 nm fluorescence, primary screen (AID 1098); conditions: fluorescence 635 nm, higher = more signal;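 also: score merges spot fluorescence intensity with its signal-to-noise ratio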
[2] = probe aDKK1 binding to arrayed compounds – biochemical, biotinylated probe, 635/667 nm fluorescence, primary screen (AID 1099); conditions: small-molecule microarray, higher = more signal;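 also: score merges 667nm spot fluorescence with signal to noise across triplicate slides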
[3] = probe aCHRDL2 binding to arrayed compounds – biochemical, biotinylated probe, 635/667 nm fluorescence, primary screen (AID 1100); conditions: small-molecule microarray, higher = more signal
[4] = change in splice reporter luminescence, either direction, cell-based, HEK293, spliceosome inhibition project, primary screen (AID 1101); conditions: HEK293 splicing luciferase reporter, 24 h, higher = more signal, called active from +8 up or from −8 down;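 also: HEK293 cells carrying a splicing-competent luciferase reporter gene; test concentration not given here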
[5] = target: Fibroblast growth factor 10 (Homo sapiens) (UniProt O15520); test: compounds binding fibroblast growth factor 10 – biochemical, small-molecule microarray, 635 nm fluorescence, primary screen (AID 1102); conditions: FGF10 binding, fluorescence 635 nm, higher = more signal
[6] = tested on: glycogen synthase kinase-3 (GSK3A per assay name; protocol says GSK3B); test: compounds binding glycogen synthase kinase-3 – biochemical, small-molecule microarray, 635 nm fluorescence, GSK3A, primary screen (AID 1103); conditions: fluorescence 635 nm, higher = more signal; also: the record names both GSK3A and GSK3B
[7] = target: Epidermal growth factor receptor (Homo sapiens) (UniProt P00533); test: compounds binding epidermal growth factor receptor – biochemical, small-molecule microarray, 635 nm fluorescence, primary screen (AID 1104); conditions: EGFR binding, higher = more signal;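 also: score merges 667 nm emission intensity with spot signal to noise over triplicate slides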
[8] = target: Follistatin-related protein 3 (Homo sapiens) (UniProt O95633); test: compounds binding follistatin-related protein 3 – biochemical, small-molecule microarray, 635 nm fluorescence, primary screen (AID 1105); conditions: FSTL3 binding, higher = more signal;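 also: score merges emission near 667 nm and signal to noise per printed spot across three slides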
[9] = target: Dickkopf-related protein 1 (Homo sapiens) (UniProt O94907); test: small molecules binding DKK1 protein – biochemical, small-molecule microarray, 635 nm fluorescence scan, primary screen (AID 1106); conditions: higher = more signal;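 also: score merges emission near 667 nm with signal to noise over three replicate slides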
[10] = tested on: Inhibin beta A chain (activin A); test: small molecules binding activin A – biochemical, small-molecule microarray, 635 nm fluorescence scan, primary screen (AID 1107); conditions: INHBA, higher = more signal;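 also: mouse activin A protein probed at 4.33 µg/mL on printed slides; score merges bound-protein fluorescence near 667 nm with spot signal-to-noise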
[11] = tested on: Human papillomavirus type 1a protein E7 (residues 44-93); test: small molecules binding HPV E7 44-93 – biochemical, small-molecule microarray, residues 44-93, 635 nm fluorescence, primary screen (AID 1108); conditions: fluorescence 635 nm, higher = more signal;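 also: E7 fragment applied at 1 µg/mL in TBST for 1 h at 4 C; score combines spot fluorescence with its signal to noise ratio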
[12] = hepatitis C replication reporter changes, two-sided – Huh7 cells, luciferase reporter, HCV replication inhibitor project, primary screen (AID 1109); conditions: Huh7 HCV replicon luciferase reporter, 48 h; higher = more signal;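 also: huh7 hepatoma cells harbouring a luciferase neomycin HCV replicon reporter; luciferase luminescence as measure of HCV replicon replication; test concentration not given here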
[13] = target: Left-right determination factor 2 (Homo sapiens) (UniProt O00292); test: small molecules binding LEFTY2 protein – biochemical, small-molecule microarray, 635 nm fluorescence scan, primary screen (AID 1110); conditions: higher = more signal
[14] = target: Calmodulin-1 (Homo sapiens) (UniProt P0DP23); test: small molecules binding calmodulin-1 with EGTA – biochemical, small-molecule microarray, Cy5-labelled CALM1, profiling panel (AID 1111); conditions: Cy5-CALM1 binding fluorescence, higher = more signal;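 also: labelled calmodulin applied in Tris saline Tween buffer holding calcium plus EGTA and DTT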
[15] = target: Calmodulin-1 (Homo sapiens) (UniProt P0DP23); test: small molecules binding Ca-loaded calmodulin-1 – biochemical, small-molecule microarray, Cy5-labelled CALM1, plus calcium, artefact control for SMM control-protein annotation, profiling panel (AID 1112); conditions: Cy5-CALM1 binding fluorescence, higher = more signal;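 also: score merges spot fluorescence with signal to noise from triplicate slides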
[16] = probe aWnt5a binding to arrayed compounds – biochemical, biotinylated probe, 635/667 nm fluorescence, primary screen (AID 1113); conditions: small-molecule microarray, higher = more signal;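 also: score merges 667 nm fluorescence intensity with signal-to-noise per printed feature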
[17] = probe aShh binding to arrayed compounds – biochemical, biotinylated probe, 635/667 nm fluorescence, primary screen (AID 1114); conditions: small-molecule microarray, higher = more signal;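 also: probe is biotin-labelled aShh protein from a stem cell growth factor screen; measures binding of labelled protein to compounds printed on the slide; score merges feature fluorescence at 667 nm with signal-to-noise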
[18] = probe aNog binding to arrayed compounds – biochemical, biotinylated probe, 635/667 nm fluorescence, primary screen (AID 1115); conditions: small-molecule microarray, higher = more signal;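 also: probe is biotinylated aNog protein used at 0.15 µg/mL for 1 h at 4 C; z-score combines 667 nm fluorescence of each spot with its signal to noise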
[19] = target: Torsin-1A-interacting protein 1 (Homo sapiens) (UniProt Q5JTV8); test: compound microarray binding of lysate hLAP1 – cell lysate, small-molecule microarray, COS7 lysate, 635/667 nm fluorescence, primary screen (AID 1116); conditions: 635 nm fluorescence, higher = more signal
[20] = target: Alpha-bungarotoxin (Bungarus multicinctus) (UniProt P60615); test: compounds binding labelled alpha-BTX control protein – biochemical, small-molecule microarray, Alexa647 label, 635/667 nm fluorescence, artefact control for SMM control protein annotation, profiling panel (AID 1117); conditions: alpha-BTX-A647 binding fluorescence, higher = more signal
Sequence of Alpha-bungarotoxin (Bungarus multicinctus) (P60615 whole entry, looked up): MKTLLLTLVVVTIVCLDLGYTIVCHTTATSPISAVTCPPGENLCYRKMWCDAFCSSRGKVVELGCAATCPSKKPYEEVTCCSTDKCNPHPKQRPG

Sequence of Left-right determination factor 2 (Homo sapiens) (O00292 whole entry, looked up): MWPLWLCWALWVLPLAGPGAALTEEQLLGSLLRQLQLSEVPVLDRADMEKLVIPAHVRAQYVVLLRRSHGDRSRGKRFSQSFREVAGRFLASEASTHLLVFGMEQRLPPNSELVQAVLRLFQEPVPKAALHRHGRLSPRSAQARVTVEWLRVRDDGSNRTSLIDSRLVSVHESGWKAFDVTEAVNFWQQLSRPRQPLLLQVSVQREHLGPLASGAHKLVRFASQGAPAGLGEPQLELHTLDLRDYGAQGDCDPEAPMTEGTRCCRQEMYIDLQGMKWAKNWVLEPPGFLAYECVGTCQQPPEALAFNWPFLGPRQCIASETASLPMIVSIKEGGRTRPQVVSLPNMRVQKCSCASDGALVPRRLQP
Sequence of Fibroblast growth factor 10 (Homo sapiens) (O15520 whole entry, looked up): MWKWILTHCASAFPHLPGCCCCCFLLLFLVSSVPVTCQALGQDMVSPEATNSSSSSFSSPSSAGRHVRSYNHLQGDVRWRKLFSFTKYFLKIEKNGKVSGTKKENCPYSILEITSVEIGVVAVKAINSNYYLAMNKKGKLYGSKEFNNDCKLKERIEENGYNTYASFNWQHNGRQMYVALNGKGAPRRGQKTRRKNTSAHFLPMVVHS
Sequence of Epidermal growth factor receptor (Homo sapiens) (P00533 whole entry, looked up): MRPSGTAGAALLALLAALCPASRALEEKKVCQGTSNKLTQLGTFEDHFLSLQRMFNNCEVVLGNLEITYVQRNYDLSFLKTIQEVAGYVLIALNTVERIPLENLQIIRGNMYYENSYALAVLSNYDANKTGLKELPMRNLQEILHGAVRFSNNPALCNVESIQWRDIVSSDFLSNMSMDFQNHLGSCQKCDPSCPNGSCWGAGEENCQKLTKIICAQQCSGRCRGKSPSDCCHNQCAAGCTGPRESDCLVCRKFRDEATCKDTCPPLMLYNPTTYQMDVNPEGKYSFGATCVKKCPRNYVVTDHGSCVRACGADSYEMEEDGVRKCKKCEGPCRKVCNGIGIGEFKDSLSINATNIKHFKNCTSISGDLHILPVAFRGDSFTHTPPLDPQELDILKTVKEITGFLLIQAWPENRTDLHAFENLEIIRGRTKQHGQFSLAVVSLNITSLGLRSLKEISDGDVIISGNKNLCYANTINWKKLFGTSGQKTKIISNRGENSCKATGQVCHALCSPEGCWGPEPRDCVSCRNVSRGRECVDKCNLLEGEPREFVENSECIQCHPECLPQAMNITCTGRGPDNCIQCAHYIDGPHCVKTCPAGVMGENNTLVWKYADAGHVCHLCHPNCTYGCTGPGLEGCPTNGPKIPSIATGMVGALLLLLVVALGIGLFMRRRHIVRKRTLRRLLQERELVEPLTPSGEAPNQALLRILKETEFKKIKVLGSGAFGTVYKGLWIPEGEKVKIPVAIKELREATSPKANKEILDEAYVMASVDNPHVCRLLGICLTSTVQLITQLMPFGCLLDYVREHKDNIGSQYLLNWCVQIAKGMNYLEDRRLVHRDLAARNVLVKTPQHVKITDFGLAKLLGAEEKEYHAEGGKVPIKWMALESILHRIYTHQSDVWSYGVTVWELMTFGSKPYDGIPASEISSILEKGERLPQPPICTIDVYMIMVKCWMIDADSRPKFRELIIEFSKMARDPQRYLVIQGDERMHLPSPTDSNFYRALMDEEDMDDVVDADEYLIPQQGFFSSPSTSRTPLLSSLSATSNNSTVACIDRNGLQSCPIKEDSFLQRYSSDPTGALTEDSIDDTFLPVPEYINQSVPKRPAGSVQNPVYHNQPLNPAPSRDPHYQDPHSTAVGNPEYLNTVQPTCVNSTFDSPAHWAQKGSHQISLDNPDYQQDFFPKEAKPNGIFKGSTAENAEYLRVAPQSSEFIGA
Sequence of Follistatin-related protein 3 (Homo sapiens) (O95633 whole entry, looked up): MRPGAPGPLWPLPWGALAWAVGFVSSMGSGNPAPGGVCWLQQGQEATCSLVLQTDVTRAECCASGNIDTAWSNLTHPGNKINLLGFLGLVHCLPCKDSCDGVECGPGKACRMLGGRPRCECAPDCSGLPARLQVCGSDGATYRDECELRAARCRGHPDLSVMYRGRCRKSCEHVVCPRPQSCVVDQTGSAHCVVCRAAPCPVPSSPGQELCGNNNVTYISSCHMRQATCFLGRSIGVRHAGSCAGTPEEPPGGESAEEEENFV
Sequence of Torsin-1A-interacting protein 1 (Homo sapiens) (Q5JTV8 whole entry, looked up): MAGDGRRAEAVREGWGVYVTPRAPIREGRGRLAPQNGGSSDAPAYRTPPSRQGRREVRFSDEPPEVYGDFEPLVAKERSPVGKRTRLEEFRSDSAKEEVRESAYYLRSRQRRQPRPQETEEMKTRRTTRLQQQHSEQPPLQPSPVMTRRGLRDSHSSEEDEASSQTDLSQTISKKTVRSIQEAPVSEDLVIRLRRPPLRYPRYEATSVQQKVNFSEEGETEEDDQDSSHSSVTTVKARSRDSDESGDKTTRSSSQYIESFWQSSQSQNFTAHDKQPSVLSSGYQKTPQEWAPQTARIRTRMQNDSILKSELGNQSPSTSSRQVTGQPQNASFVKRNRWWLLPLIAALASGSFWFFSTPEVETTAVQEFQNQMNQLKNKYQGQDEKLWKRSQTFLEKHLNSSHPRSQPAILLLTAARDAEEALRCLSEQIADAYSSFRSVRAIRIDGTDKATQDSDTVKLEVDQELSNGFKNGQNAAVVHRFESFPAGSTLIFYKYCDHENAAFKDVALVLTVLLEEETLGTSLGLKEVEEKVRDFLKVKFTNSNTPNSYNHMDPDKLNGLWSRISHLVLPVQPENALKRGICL
Sequence of Dickkopf-related protein 1 (Homo sapiens) (O94907 whole entry, looked up): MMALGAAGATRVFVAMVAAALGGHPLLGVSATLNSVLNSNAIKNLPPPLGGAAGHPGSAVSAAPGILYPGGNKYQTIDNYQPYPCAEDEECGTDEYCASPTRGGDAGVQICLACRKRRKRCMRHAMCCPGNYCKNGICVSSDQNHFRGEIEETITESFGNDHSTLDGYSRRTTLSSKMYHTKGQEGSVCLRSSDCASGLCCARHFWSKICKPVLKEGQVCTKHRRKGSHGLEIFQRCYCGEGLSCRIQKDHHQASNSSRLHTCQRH

Row | SMILES | composite z-score [1] | composite z-score [2] | composite z-score [3] | z-score [4] | composite z-score [5] | composite z-score [6] | composite z-score [7] | composite z-score [8] | composite z-score [9] | composite z-score [10] | composite z-score [11] | z-score [12] | composite z-score [13] | composite z-score [14] | composite z-score [15] | composite z-score [16] | composite z-score [17] | composite z-score [18] | composite z-score [19] | composite z-score [20]
1 | COc1ccc([Si](C)(C)[C@@H]2[C@@H](CC(=O)N3CCC[C@H]3CO)O[C@]3(C(=O)N(c4ccccc4)c4ccccc43)[C@H]2C)cc1 | 0.977 | 0.0231 | -0.169 | -2.29 (inactive) | 0.613 | 1.23 | 0.501 | 1.4 | 0.85 | 0.748 | 1.36 | -0.417 | 0.751 | 0.528 | -0.143 | -0.124 | 0.0328 | -0.0047 | 0.691 | 1.09
2 | COCCOC(=O)N1C(=O)[C@@]2(c3cc(C#Cc4ccc(OC)cc4)ccc31)[C@H](c1ccccc1OCCO)N1[C@H](c3ccccc3)[C@H](c3ccccc3)OC(=O)[C@H]1[C@@H]2C(=O)NC[C@H](O)c1ccccc1 | 1.23 | 0.201 | 0.145 | -0.352 (inactive) | 1.14 | 0.748 | 0.544 | 1.43 | 0.696 | 0.53 | 1.44 | -2.03 | 0.46 | 1.03 | 0.427 | -0.0445 | 0.0469 | 0.407 | 0.819 | 1.86
3 | CC(C)[Si](C#Cc1ccc(Oc2ccccc2)cc1)(O[Si](C#Cc1ccc(Oc2ccccc2)cc1)(C(C)C)C(C)C)C(C)C | 1.11 | 0.112 | -0.504 | -0.226 (inactive) | 1.37 | 0.478 | 0.0408 | 0.394 | 0.687 | -0.294 | 0.328 | 0.651 | 0.567 | -0.185 | 0.307 | 0.0561 | -0.0337 | -0.12 | 0.0811 | 0.262
4 | COc1ccccc1CN1C(=O)c2ccccc2[C@@]2(Cc3ccccc3N(CC(C)C)C2=O)[C@@H]1c1ccc(CO)cc1 | -0.327 | -0.266 | 0.124 | -0.686 (inactive) | -0.285 | -0.882 | -0.284 | -0.0344 | 0.0603 | 0.522 | -0.461 | -0.785 | -0.389 | -0.235 | -0.69 | -0.091 | -0.214 | -0.175 | -0.247 | -0.257
5 | NC(=O)NCC#Cc1ccc2c(c1)[C@]1(C(=O)N2)[C@H](c2ccccc2OCCO)N2[C@H](c3ccccc3)[C@H](c3ccccc3)OC(=O)[C@H]2[C@@H]1C(=O)Nc1nc2ccccc2s1 | 0.134 | -0.0335 | 0.483 | 0.663 (inactive) | 0.271 | -0.175 | -0.209 | 0.429 | 0.0336 | 0.52 | 1.36 | -0.809 | 0.0464 | 0.873 | 0.745 | -0.0944 | -0.266 | 0.448 | 0.286 | 1.29
6 | C=C(C)[C@@H]1CC=C(C(O)C2C=CC3C(=O)N(c4ccccc4)C(=O)C3N2Nc2ccccc2)CC1 (stereo not given in full) | 0.972 | 1.06 | 0.906 | 0.0541 (inactive) | 0.852 | 1.32 | -0.747 | 1.15 | 0.364 | 0.622 | 0.478 | -1.38 | 0.261 | 2.06 | 0.103 | 0.212 | 0.642 | 1.95 | 1.79 | 2.62
7 | C=CCOC(=O)[C@H]1[C@@H]2C(=O)O[C@@H](c3ccccc3)[C@@H](c3ccccc3)N2[C@@H](c2ccc(OCCOC(=O)[C@H]3C[C@H]4C(=O)N[C@@H](CCCCNC(C)=O)C(=O)N4[C@H]3c3cccc(OCCO)c3)cc2)[C@]12C(=O)Nc1ccccc12 | 1.42 | -0.194 | 0.285 | 0.29 (inactive) | 1.31 | 1.32 | 0.674 | 0.775 | 0.824 | 0.134 | 1.36 | -1.47 | 0.578 | 2.53 | -0.0073 | -0.101 | 0.13 | 0.0588 | 1.22 | 0.977
8 | COc1ccc(C#Cc2ccc3c(c2)[C@]2(C(=O)N3)[C@H](C(=O)NC[C@H](O)c3ccccc3)[C@H]3C(=O)O[C@H](c4ccccc4)[C@H](c4ccccc4)N3[C@@H]2c2ccc(O)cc2)cc1 | 1.16 | -0.0262 | 0.295 | -0.993 (inactive) | 1.02 | 1.16 | 0.417 | 0.768 | 0.484 | 0.0998 | 1.43 | -1.38 | 0.559 | 1.04 | -0.064 | 0.0952 | 0.0723 | 0.277 | 1.06 | 1.72
9 | NC(=O)NCC#Cc1ccc2c(c1)[C@]1(C(=O)N2)[C@H](c2ccc(O)cc2)N2[C@H](c3ccccc3)[C@H](c3ccccc3)OC(=O)[C@H]2[C@@H]1C(=O)O | -0.0693 | -0.173 | 0.617 | 0.307 (inactive) | -0.114 | -0.928 | -0.683 | -0.966 | -1.22 | -0.203 | -0.0303 | -0.708 | -1.09 | 0.342 | 0.521 | -0.185 | -0.42 | -0.0683 | -0.354 | -0.27
10 | O=C1O[C@@H](c2ccccc2)[C@@H](c2ccccc2)N2[C@@H](c3ccccc3OCCO)[C@]3(C(=O)Nc4ccccc43)[C@@H](C(=O)Nc3nc4ccccc4s3)[C@H]12 | 1.02 | 1.05 | 0.0859 | -1.86 (inactive) | 1.23 | 1.02 | 0.383 | 0.799 | 0.287 | 0.33 | 1.45 | -3.25 | 0.108 | 1.41 | 0.494 | -0.0621 | 0.206 | 1.96 | 0.618 | 1.56
11 | C=C[C@H](CO)NS(=O)(=O)c1ccc(Br)cc1 | 0.54 | 0.867 | -0.54 | -0.0902 (inactive) | 0.335 | 0.526 | 0.393 | 0.695 | 0.751 | 0.84 | 1.05 | 0.109 | 0.375 | 0.158 | -0.268 | -0.096 | -0.2 | -0.266 | 0.306 | 0.275
12 | COc1ccc(C#Cc2ccc3c(c2)[C@]2(C(=O)N3)[C@H](C(=O)Nc3nc4ccccc4s3)[C@H]3C(=O)O[C@H](c4ccccc4)[C@H](c4ccccc4)N3[C@@H]2c2ccc(O)cc2)cc1 | 1.15 | 1.06 | 0.144 | -0.444 (inactive) | 1.43 | 1.25 | 0.516 | 1.48 | 0.63 | 1.09 | 1.42 | -1.04 | 0.653 | 1.7 | 0.782 | 0.383 | 1.3 | 2.23 | 0.934 | 1.66
13 | C[N+](C)(C)CCCCCCNC(=O)[C@@H]1C[C@@H]2C(=O)N[C@@H](Cc3ccccc3)C(=O)N2[C@@H]1c1cccc(OCCO)c1 | 1.63 | -0.147 | 0.376 | -0.189 (inactive) | 0.72 | 0.216 | -0.0586 | 1.32 | 1.02 | 0.615 | 0.44 | 0.137 | 0.542 | -0.637 | -0.792 | -0.107 | -0.0813 | -0.364 | 1.22 | 1.24
14 | CC(C)CNC(=O)[C@@]1(Cc2ccccc2I)c2ccccc2C(=O)N(C2CCCCC2)[C@H]1c1ccc(CO)cc1 | 1.53 | 0.778 | 1.02 | 1.14 (inactive) | 0.51 | -0.218 | -0.272 | 0.248 | -0.271 | 0.504 | 0.63 | -1.62 | -0.294 | 0.424 | 0.349 | 0.0477 | 0.199 | -0.237 | 0.961 | 3
15 | CC(C)C[C@@H]1NC(=O)[C@@H]2C[C@H](C(=O)O)[C@H](c3cccc(OCCO)c3)N2C1=O | 0.881 | -0.212 | 0.598 | -0.358 (inactive) | -0.246 | 0.12 | -0.242 | 0.152 | -0.176 | -0.513 | -0.366 | 0.148 | -0.312 | 0.26 | 0.758 | -0.147 | -0.199 | -0.066 | 0.517 | -0.937
